# Data reported in the supplement of paper PMC10849652.
# Targets with a hit are over-represented here; the source holds about 7,900 in all. About 0.6% of all pairs of compound and target were hits. A number with no mark means an inactive call.
# Experiments:
# Experiment in all cases: log2 fold change, soluble protein after heating vs DMSO (PISA); higher = thermal stabilisation; K562 cells, 10 uM, 30 min; active = over 0.2 and 3.5 SD of the protein, either way, in both replicates (recomputed)
# [1] = compound: NC(=O)Nc1cc(-c2cccc(F)c2)sc1C(=O)N[C@H]1CCCNC1
# Outline: (§1)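 Soluble protein was quantified by TMTpro 16plex LC-MS/MS after channel sums were equalised. It was obtained as the supernatant after 21,000xg for 90 min from pooled aliquots of K562 cells (2×10^6 cells/mL, 10 μM compound, 30 min) heated for 3 min across 48°C-58°C and extracted in PBS with 0.5% NP-40 at 4°C. Thermal stability values are relative to control samples and come from duplicates. They are given as log2 fold changes.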
# [2] = compound: NC(=O)c1cnc(N[C@@H]2CCCC[C@@H]2N)nc1Nc1cccc(-n2nccn2)c1
# Outline: as §1
# [3] = compound: NC1(c2ccc(-c3nc4ccn5c(=O)[nH]nc5c4cc3-c3ccccc3)cc2)CCC1
# Outline: as §1
# [4] = compound: NCC(=O)Nc1ccc(-n2nc(C(F)(F)F)cc2-c2ccc3c(ccc4ccccc43)c2)cc1
# Outline: as §1
# entinostat = compound: Nc1ccccc1NC(=O)c1ccc(CNC(=O)OCc2cccnc2)cc1 [entinostat]
# Outline: as §1
# vorinostat = compound: O=C(CCCCCCC(=O)Nc1ccccc1)NO [vorinostat]
# Outline: as §1
# citarinostat = compound: O=C(CCCCCCNC(=O)c1cnc(N(c2ccccc2)c2ccccc2Cl)nc1)NO [citarinostat]
# Outline: as §1
# silmitasertib = compound: O=C(O)c1ccc2c(c1)nc(Nc1cccc(Cl)c1)c1ccncc12 [silmitasertib]
# Outline: as §1
# [5] = compound: O=C1NC(=O)C(c2cnc3ccccn23)=C1c1cn2c3c(cc(F)cc13)CN(C(=O)N1CCCCC1)CC2
# Outline: as §1
# [6] = compound: c1cc(OCCN2CCCCC2)cc(-c2n[nH]c3ccc(-c4nnc[nH]4)cc23)c1
# Outline: as §1
# UniProt O60911, sequence (O60911 whole entry, looked up): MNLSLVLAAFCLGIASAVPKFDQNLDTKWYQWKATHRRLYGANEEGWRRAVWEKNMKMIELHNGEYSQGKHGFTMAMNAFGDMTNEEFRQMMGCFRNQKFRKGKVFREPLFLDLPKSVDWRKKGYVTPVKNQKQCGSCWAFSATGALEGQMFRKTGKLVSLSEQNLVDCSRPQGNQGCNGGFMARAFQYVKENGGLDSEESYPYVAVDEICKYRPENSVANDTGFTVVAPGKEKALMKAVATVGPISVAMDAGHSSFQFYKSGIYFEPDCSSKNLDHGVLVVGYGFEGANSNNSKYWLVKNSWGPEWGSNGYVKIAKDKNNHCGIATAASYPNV
# UniProt O75071, sequence (O75071 whole entry, looked up): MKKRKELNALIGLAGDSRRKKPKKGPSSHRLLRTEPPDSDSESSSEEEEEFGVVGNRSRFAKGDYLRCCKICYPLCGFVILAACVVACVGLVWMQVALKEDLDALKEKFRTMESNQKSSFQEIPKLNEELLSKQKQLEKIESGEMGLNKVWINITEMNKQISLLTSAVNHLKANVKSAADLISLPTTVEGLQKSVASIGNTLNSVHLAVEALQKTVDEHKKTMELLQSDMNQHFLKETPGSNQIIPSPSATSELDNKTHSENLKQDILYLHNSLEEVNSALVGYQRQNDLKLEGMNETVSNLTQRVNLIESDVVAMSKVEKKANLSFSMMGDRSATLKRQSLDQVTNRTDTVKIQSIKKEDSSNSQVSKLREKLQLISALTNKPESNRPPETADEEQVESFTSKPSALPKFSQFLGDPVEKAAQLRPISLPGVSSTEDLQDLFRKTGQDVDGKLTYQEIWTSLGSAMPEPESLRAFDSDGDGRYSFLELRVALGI
# UniProt Q16643, sequence (Q16643 whole entry, looked up): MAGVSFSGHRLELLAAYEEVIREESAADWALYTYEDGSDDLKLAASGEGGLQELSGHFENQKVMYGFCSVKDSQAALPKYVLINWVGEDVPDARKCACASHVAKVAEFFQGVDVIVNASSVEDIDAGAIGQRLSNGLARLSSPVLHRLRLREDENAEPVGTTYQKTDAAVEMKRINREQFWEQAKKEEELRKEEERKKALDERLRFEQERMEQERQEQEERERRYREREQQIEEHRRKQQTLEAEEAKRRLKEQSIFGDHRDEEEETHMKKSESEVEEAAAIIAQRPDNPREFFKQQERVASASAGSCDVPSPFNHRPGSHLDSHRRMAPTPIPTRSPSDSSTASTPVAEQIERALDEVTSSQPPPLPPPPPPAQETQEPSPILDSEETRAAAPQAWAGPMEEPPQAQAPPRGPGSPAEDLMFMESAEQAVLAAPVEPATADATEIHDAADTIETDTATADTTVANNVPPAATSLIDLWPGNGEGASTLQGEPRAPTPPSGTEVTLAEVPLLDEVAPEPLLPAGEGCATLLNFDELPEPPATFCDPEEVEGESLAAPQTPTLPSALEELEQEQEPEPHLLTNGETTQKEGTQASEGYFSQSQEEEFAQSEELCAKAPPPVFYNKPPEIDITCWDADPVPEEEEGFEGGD
# UniProt Q9NSI2, sequence (Q9NSI2 whole entry, looked up): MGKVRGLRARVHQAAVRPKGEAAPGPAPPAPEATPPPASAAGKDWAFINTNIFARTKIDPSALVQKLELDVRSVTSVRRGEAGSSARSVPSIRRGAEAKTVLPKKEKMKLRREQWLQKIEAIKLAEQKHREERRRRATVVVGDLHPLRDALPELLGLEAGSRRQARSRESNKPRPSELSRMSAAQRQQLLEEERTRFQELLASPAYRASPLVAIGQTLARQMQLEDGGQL
# UniProt P98082, sequence (P98082 whole entry, looked up): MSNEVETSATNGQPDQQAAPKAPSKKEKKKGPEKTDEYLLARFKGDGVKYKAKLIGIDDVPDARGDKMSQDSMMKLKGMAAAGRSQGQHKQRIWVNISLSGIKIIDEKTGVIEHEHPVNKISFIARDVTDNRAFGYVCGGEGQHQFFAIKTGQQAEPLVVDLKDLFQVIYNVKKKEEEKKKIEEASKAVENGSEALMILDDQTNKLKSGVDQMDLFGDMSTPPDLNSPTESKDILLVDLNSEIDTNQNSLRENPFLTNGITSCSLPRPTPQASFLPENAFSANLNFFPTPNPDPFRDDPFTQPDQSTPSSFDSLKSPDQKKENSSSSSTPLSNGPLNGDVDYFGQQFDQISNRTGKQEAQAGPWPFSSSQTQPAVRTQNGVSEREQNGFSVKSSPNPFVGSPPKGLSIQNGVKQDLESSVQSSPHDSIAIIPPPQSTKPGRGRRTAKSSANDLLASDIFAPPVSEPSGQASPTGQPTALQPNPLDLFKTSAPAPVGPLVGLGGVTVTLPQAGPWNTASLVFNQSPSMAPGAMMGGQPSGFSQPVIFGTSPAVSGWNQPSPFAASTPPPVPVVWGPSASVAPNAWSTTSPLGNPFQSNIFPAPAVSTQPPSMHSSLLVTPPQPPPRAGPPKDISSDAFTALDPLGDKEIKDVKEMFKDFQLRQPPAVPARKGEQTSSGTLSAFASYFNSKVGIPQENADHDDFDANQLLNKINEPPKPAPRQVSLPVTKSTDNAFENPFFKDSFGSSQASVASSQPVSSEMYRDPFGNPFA
# UniProt Q86UK5, sequence (Q86UK5 whole entry, looked up): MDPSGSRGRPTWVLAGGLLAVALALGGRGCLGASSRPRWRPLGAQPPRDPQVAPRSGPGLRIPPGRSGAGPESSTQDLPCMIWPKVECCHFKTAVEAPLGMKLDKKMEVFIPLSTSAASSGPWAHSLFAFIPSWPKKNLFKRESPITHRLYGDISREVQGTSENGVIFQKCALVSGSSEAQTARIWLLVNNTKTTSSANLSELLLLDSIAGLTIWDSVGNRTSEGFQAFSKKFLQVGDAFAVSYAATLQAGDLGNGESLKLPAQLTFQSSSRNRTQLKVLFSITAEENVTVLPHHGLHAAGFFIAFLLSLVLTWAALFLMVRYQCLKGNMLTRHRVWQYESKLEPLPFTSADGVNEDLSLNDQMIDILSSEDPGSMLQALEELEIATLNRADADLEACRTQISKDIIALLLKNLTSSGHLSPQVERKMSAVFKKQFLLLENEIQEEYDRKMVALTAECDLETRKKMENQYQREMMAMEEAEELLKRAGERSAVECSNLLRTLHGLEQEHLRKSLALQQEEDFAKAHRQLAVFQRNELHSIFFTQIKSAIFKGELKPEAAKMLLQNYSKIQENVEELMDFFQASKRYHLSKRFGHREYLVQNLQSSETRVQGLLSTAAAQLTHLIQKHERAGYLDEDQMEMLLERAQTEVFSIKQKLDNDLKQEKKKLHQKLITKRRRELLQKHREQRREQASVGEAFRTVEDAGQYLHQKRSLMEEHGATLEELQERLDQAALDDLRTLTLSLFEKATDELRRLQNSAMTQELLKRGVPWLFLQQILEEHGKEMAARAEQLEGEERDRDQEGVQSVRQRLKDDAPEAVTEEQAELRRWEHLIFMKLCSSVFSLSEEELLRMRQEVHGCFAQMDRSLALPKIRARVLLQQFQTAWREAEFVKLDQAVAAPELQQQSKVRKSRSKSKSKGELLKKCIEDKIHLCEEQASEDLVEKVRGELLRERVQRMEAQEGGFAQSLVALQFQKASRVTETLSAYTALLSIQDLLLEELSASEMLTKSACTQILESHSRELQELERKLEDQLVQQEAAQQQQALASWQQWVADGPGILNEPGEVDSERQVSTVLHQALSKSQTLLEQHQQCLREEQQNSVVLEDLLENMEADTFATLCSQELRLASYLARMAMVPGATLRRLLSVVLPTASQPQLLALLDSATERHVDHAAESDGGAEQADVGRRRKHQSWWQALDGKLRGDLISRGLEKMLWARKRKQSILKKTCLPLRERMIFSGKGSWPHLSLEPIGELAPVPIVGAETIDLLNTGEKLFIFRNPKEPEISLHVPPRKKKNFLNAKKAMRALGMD
# UniProt Q16254, sequence (Q16254 whole entry, looked up): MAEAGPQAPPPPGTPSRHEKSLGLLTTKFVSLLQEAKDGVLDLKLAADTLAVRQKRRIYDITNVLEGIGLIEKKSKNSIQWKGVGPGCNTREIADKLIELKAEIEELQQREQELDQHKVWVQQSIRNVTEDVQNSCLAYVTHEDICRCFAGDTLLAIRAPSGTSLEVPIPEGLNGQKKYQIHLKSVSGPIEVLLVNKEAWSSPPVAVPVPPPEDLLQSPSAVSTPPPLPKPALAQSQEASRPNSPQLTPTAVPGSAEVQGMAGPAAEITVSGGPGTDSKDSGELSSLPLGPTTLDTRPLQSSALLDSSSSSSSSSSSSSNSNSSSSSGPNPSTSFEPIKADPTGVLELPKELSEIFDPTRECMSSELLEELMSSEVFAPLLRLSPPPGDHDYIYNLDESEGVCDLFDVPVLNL
# UniProt Q9NX74, sequence (Q9NX74 whole entry, looked up): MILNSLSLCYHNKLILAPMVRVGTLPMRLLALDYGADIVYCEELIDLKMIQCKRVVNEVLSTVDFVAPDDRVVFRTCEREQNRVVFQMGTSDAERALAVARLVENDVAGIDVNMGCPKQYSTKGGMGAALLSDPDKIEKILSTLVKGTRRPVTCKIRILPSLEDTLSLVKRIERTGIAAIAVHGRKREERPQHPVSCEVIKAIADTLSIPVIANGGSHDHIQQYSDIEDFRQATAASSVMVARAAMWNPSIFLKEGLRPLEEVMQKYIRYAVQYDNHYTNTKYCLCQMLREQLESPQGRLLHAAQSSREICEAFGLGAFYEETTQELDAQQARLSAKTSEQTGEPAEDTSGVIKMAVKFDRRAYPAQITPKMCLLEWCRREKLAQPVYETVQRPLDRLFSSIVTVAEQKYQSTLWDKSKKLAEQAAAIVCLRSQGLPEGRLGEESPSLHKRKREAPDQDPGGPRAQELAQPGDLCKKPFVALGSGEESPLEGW
# UniProt P50402, sequence (P50402 whole entry, looked up): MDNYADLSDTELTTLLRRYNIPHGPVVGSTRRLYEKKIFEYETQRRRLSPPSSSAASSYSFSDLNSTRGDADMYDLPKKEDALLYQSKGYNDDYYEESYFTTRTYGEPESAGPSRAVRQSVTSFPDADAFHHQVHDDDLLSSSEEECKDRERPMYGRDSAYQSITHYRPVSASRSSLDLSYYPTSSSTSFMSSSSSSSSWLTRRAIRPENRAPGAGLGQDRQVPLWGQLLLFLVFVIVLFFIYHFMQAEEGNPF
Target,log2 fold change [1],log2 fold change [2],log2 fold change [3],log2 fold change [4],log2 fold change (entinostat),log2 fold change (vorinostat),log2 fold change (citarinostat),log2 fold change (silmitasertib),log2 fold change [5],log2 fold change [6]
EFCAB14 (UniProt O75071),0.024,0.218,-0.123,-0.006,0.007,-0.057,0.181,0.022,-0.031,-0.075
FAM160B1 (UniProt Q5W0V3),0.04,-0.038,-0.211 (active),-0.043,0.026,0.139,0.069,-0.026,-0.064,0
CTSV (UniProt O60911),0,-0.066,-0.296,-0.052,-0.063,-0.029,-0.008,0.027,-0.105,0.165
E2F4 (UniProt Q16254),0.004,-0.052,-0.105,-0.032,0.016,-0.052,0.067,0.001,0.015,0.005
EXOC6 (UniProt Q8TAG9),-0.052,-0.091,-0.258,-0.078,0.045,0.324 (active),0.023,0.049,0.03,0.007
EHD2 (UniProt Q9NZN4),-0.034,-0.048,-0.072,-0.096,0.033,0.055,0.048,0.012,-0.04,-0.015
CUTA isoform 2 (UniProt O60888),-0.022,0.153,0.013,0.063,0.019,-0.005,0.113,-0.031,-0.132,-0.046
EVC2 (UniProt Q86UK5),-0.074,-0.129,0.013,-0.268,0.004,-0.071,0.024,-0.042,0.024,-0.114
DNAJB1 (UniProt P25685),-0.006,-0.041,-0.09,-0.083,0.013,0.034,0.044,0.011,-0.005,-0.04
DDX27 (UniProt Q96GQ7),0.002,0.04,0.198,0.123,-0.106,-0.039,-0.103,0.087,0.326,-0.218
FAM207A (UniProt Q9NSI2),-0.005,0.076,-0.165,-0.042,0.052,0.015,0.106,0.356,0.099,-0.117
DCAF6 isoform 3 (UniProt Q58WW2),0,0.019,0.026,0.007,-0.005,0.003,0.021,0.045,-0.009,-0.008
CTSB (UniProt P07858),-0.013,-0.043,-0.283 (active),0.005,-0.047,0.016,-0.015,0.002,-0.067,-0.07
DBN1 isoform 3 (UniProt Q16643),0.098,0.027,-0.039,-0.003,-0.036,0.128,-0.032,0.066,-0.03,-0.053
DUS3L (UniProt Q96G46),0.113,-0.012,0.194,0.003,0.003,0.093,0.058,0.112,-0.176,-0.029
EDC3 (UniProt Q96F86),-0.162,-0.229,-0.119,-0.075,0.07,0.154,0.042,-0.047,-0.068,-0.152

Target,log2 fold change [1],log2 fold change [2],log2 fold change [3],log2 fold change [4],log2 fold change (entinostat),log2 fold change (vorinostat),log2 fold change (citarinostat),log2 fold change (silmitasertib),log2 fold change [5],log2 fold change [6]
FADS3 (UniProt Q9Y5Q0),-0.086,-0.096,-0.074,0.079,-0.06,0.024,0.022,-0.008,0.259,-0.034
DHX36 (UniProt Q9H2U1),0,0.025,-0.028,0.056,-0.003,-0.028,0.014,0.009,0.11,-0.283 (active)
DNTTIP2 (UniProt Q5QJE6),0.14,-0.054,0.155,0.029,-0.03,0.045,0.016,0.102,-0.028,-0.095
EFL1 (UniProt Q7Z2Z2),0.001,-0.023,-0.106,-0.026,0.025,0.071,0.047,0.017,-0.025,-0.023
DNAJC1 (UniProt Q96KC8),0.013,-0.055,-0.082,-0.08,0.042,0.106,0.017,0.01,-0.016,-0.083
ERLIN2 (UniProt O94905),0.04,-0.047,-0.01,-0.062,0.032,0.048,0.011,0.002,0.069,-0.044
DUS2 (UniProt Q9NX74),0.051,-0.066,-0.091,-0.004,0.008,0.041,0.124,0.092,-0.424 (active),0.038
ECH1 (UniProt Q13011),0,-0.101,0.295,-0.078,-0.025,-0.015,0.002,-0.072,-0.076,0.038
DPP8 (UniProt Q6V1X1),-0.243,-0.126,-0.04,-0.079,-0.124,-0.021,-0.325 (active),0.063,-0.114,0.219
EMD (UniProt P50402),-0.012,-0.064,-0.068,-0.041,-0.031,-0.017,-0.076,0.054,-0.084,-0.141
DAB2 (UniProt P98082),-0.006,-0.033,-0.124,0.016,-0.026,-0.066,0.037,0.102,0.001,-0.041
EXOC8 (UniProt Q8IYI6),0.044,-0.044,-0.373 (active),-0.039,0.108,0.051,0.084,0.035,0.045,-0.062
CTSA (UniProt P10619),0.031,0.092,-0.067,-0.013,0.001,-0.03,-0.005,0.044,-0.023,0.134
EHBP1L1 (UniProt Q8N3D4),-0.091,-0.04,-0.039,-0.039,0,0.054,0.041,0.015,-0.043,-0.101
DYNC1I2 isoform 2 (UniProt Q13409),0.181,0,-0.037,–,-0.206,–,0.094,-0.154,-0.127,-0.035
